# Screening data from PubChem BioAssay.
# Compounds with a hit are over-represented: about 1.1% of the library has one in this group of screens.
# p97 ATPase inh – inhibitors of human p97 ATPase, primary screen, biochemical; Transitional endoplasmic reticulum ATPase (Homo sapiens), P55072; recombinant p97 ATPase, Kinase-Glo ATP luminescence, 3 h; inhibition, % at 8 µM; 220,000 tested, 0.42% active; AID 1481, 2009; in the data active means inhibition above about 15%
# S1P4 agonist – S1P4 receptor agonists, primary screen, cell-based | AID 1509, 2009 | 220,000 tested, 0.35% active | S1P4-expressing cell line, agonist reporter assay | activation, % at 4.98 µM; in the data active means activation above about 11%
# Redox H2O2 prof – compounds producing H2O2 with reducing agent – biochemical, NIH compound library profiling, artefact control for MLSCN library redox annotation, primary screen. DTT-dependent redox cycling H2O2, phenol red/HRP absorbance; 100% = 100 µM peroxide control, 0% = buffer. activation, % at 10 µM. 200,000 tested, 0.03% active. AID 878, 2007;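 active means activation of at least 50% relative to the plate's high and low controls in the primary single-dose screen; inactive means activation below 50%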;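 further: compound incubated with DTT at 0.8 mM final as the reducing agent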
# S1P4 antag – S1P4 receptor antagonists, primary screen, cell-based | Sphingosine 1-phosphate receptor 4 (Homo sapiens), O95977 | inhibition, % at 4.98 µM | 220,000 tested, 0.26% active | AID 1510, 2009 | S1P4-expressing cells, antagonist mode, reporter read-out; in the data active means inhibition above about 29%
# S1P3 antagonist – S1P3 receptor antagonists, primary screen, cell-based; AID 485, 2006; Sphingosine 1-phosphate receptor 3 (Homo sapiens), Q99500; 170,000 tested, 0.27% active; inhibition, % at 4.98 µM; CHO S1P3 NFAT-BLA reporter, FRET fluorescence, antagonist mode;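 active means inhibition above the plate cutoff, the mean inhibition of test wells on that plate plus 3 SD, cut at about 28% in these data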;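 further: cells challenged with S1P at its EC80 of 0.8 µM; blue over green emission ratio from cleaved BLA substrate after 4 h stimulation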
# Target sequence (Q99500 whole entry, looked up): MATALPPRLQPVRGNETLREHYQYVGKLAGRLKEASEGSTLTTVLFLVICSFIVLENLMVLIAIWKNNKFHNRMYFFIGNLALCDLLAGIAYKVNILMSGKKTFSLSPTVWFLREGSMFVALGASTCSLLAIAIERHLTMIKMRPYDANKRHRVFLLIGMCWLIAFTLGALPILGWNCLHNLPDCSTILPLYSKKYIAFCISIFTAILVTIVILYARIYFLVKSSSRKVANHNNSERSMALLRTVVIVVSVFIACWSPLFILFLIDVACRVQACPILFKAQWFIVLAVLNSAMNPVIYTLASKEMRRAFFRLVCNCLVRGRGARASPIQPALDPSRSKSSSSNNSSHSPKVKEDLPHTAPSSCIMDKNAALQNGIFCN
# UBC9 SUMO inh – inhibitors of in vitro SUMOylation cascade, primary screen, biochemical, HTRF, uHTS. SUMO-conjugating enzyme UBC9 (Homo sapiens), P63279. inhibition, % at 35 µM. 290,000 tested, 0.36% active. HTRF SUMOylation assay, SAE1/SAE2 + UBC9. AID 2006, 2009; in the data active means inhibition above about 50%, passing the limit was not always enough
# Target sequence (P63279 whole entry, looked up): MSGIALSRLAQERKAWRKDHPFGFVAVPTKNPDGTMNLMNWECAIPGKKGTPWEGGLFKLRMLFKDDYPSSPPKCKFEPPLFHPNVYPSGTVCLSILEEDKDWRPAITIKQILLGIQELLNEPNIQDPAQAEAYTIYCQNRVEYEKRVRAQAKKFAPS
# S1P4 ag conf – S1P4 receptor agonists, retest, confirmation, cell-based, high throughput | shares compounds with S1P4 agonist | S1P4 agonist cell-based reporter assay | activation, % at 4.98 µM | 740 tested, 7% active; in the data active means activation above about 12%
# S1P1 ag – S1P1 receptor agonists, human, counter-screen for S1P4 agonist project, cell-based. shares compounds with S1P4 agonist. S1P1 agonist cell-based assay, activation. activation, % at 4.98 µM. 740 tested, 4% active. AID 1563, 2009; in the data active means activation above about 21%
# Numbers stand for hits; i = inactive; nt = not tested or not shown.
SMILES,p97 ATPase inh,S1P4 agonist,Redox H2O2 prof,S1P4 antag,S1P3 antagonist,UBC9 SUMO inh,S1P4 ag conf,S1P1 ag
O=C(Cc1c[nH]c2ccccc12)N[C@@H](Cc1c[nH]c2ccccc12)C(=O)O,nt,nt,nt,nt,nt,i,nt,nt
O=C(COC(=O)c1ccc2ncsc2c1)NC(=O)c1ccccc1,i,i,i,i,i,i,nt,nt
Oc1cccc(/C=N/Nc2cc(N3CCOCC3)nc(N3CCOCC3)n2)c1,i,13,i,i,i,i,i,i
Cc1nccc2[nH]c(=O)c(C(=O)NC(C)CCc3ccccc3)cc12 (configuration not stated),i,24,i,i,i,i,i,i
CC(=O)Nc1ccc(C(=O)CN2CCN(c3ccccc3)CC2)cc1,nt,nt,nt,nt,nt,i,nt,nt
COCCCn1c(=N)c(C(=O)NCC2CCCO2)cc2c(=O)n3ccccc3nc21 (configuration not stated),i,12,i,i,i,i,i,i
COc1ccccc1N=c1oc2cc(O)ccc2cc1C(N)=O,i,27,i,i,i,i,i,i
COc1cccc(N=c2oc3cc(O)ccc3cc2C(=O)NCC2CCCO2)c1 (configuration not stated),i,17,i,i,i,i,i,i
CCc1nnc(NC(=O)c2ccc(Cl)c(S(=O)(=O)N3CCc4ccccc4C3)c2)s1,i,20,i,i,i,i,i,i
O=C(Cn1cnc2ccccc21)N1CCN(S(=O)(=O)c2ccccc2)CC1,i,15,i,i,i,i,i,i
COc1ccc(OCCOc2ccc(C)nc2[N+](=O)[O-])cc1,i,i,i,i,i,i,nt,nt
Cc1nn(C(C)C(=O)c2cccc(Cl)c2)c(C)c1[N+](=O)[O-] (configuration not stated),i,i,i,i,i,i,nt,nt
COc1ccc(C2NC(=O)C(C#N)=C(S)N2c2cccc(C)c2)cc1OC (configuration not stated),i,15,i,i,i,i,i,i
CC(=O)Oc1cc2oc(=O)c3c(c2cc1Cl)CCC3,i,15,i,i,i,i,i,i
O=C(NCc1ccccc1)C(c1cccnc1)N(Cc1ccco1)C(=O)c1ccccn1 (configuration not stated),i,i,i,i,i,i,nt,nt
O=C(NC(=S)N1CCN(c2nc(-c3ccccc3)cs2)CC1)c1cncc(Br)c1,i,i,i,i,i,i,nt,nt
CCCN(Cc1nnc(-c2ccccc2Cl)o1)C(=O)c1cc([N+](=O)[O-])cc([N+](=O)[O-])c1,i,19,i,i,i,i,i,i
Cc1ccc(/C=C/C(=O)NCc2ccc(S(N)(=O)=O)cc2)o1,i,12,i,i,i,i,i,i
Cc1cc(/C=N/n2cnnc2)c(C)n1-c1ccc(Cl)cc1Cl,i,i,i,i,i,i,nt,nt
Cc1cc(C)nc(SCc2nnc(SCC(=O)O)n2-c2ccccc2)n1,i,14,i,i,i,i,i,i
Cc1ccccc1-n1c(C)nnc1SCC(=O)N1CCc2ccccc2C1,i,i,i,i,i,i,nt,nt
O=C(Nc1ccc2oc(-c3ccncc3)nc2c1)c1ccc(F)cc1,i,20,i,i,i,i,i,i
CCOC(=O)c1cn(CC)c2cc(N3CCCCC3)c(F)cc2c1=O,i,i,i,i,i,nt,nt,nt
C#CCN1C(=O)S/C(=C\c2ccc(-c3ccc(C(=O)O)cc3C)o2)C1=O,nt,nt,nt,nt,nt,i,nt,nt
CCC(C)(C(=O)NC1CCCCC1)N(Cc1cccs1)C(=O)c1ccccn1 (configuration not stated),i,45,i,i,i,i,i,i
SMILES,p97 ATPase inh,S1P4 agonist,Redox H2O2 prof,S1P4 antag,S1P3 antagonist,UBC9 SUMO inh,S1P4 ag conf,S1P1 ag
c1ccc2oc(-c3ccn[nH]3)cc2c1,i,i,nt,i,i,i,nt,nt
O=C(CN1C(=O)CSc2ccc(S(=O)(=O)N3CCOCC3)cc21)NCCCN1CCOCC1,i,17,i,i,i,i,i,i
CN(C)c1ccc(/C=N/NC(=O)c2ccc(CN3C(=O)c4cccc5cccc3c45)cc2)cc1,i,i,i,i,i,i,nt,nt
COc1ccc(CC2(CO)CCN(Cc3ccncc3)CC2)cc1,i,i,i,i,i,i,nt,nt
O=[N+]([O-])c1ccc(SCc2ccncc2)nc1,nt,nt,nt,nt,nt,i,nt,nt
O=C(N/N=C\c1ccc(O)c([N+](=O)[O-])c1)c1ccccc1-n1cccc1,i,16,i,i,i,i,i,i
CCOC(=O)c1cc2c(=O)n3ccccc3nc2n(CCOC)c1=NC(=O)C(C)(C)C,i,i,i,i,nt,i,nt,nt
Oc1ccc(/C=N/Nc2cc(N3CCOCC3)nc(N3CCOCC3)n2)cc1O,i,i,i,i,i,i,nt,nt
CCOC(=O)C1(Cc2ccc(Cl)cc2)CCN(C(=O)CCc2ccncc2)CC1,i,19,i,i,i,i,i,i
Cc1cc(C=NCCCO)c(C)n1-c1cc(Cl)ccc1Cl,i,13,i,i,i,i,21,i
CC(N=Cc1c(O)c2ccccc2oc1=O)C(=O)O (configuration not stated),i,i,i,i,i,i,nt,nt
COc1ccc(C2CC(c3ccc(Br)cc3)=NN2C(=O)c2cccnc2)cc1 (configuration not stated),i,12,i,i,i,i,i,i
CCC/C=N/Nc1nc2ccccc2s1,i,64,i,i,i,i,i,i
O=C(COC(=O)CCSc1ccccc1)Nc1cc(F)ccc1F,i,i,i,i,i,i,nt,nt
COc1ccccc1C1/C(=C(\O)c2ccc3c(c2)OCCO3)C(=O)C(=O)N1CCCn1ccnc1 (configuration not stated),nt,nt,nt,nt,nt,i,nt,nt
O=C(NCC(c1ccco1)N1CCN(c2ccccc2F)CC1)OCc1ccccc1 (configuration not stated),i,33,i,i,i,i,i,i
C/C(=N\NC(=O)c1ccncc1)c1cc2ccccc2oc1=O,i,i,i,i,i,i,nt,nt
Cc1nc(Cl)c2c(n1)NC1=C(O2)C(=O)CCC1,i,14,i,i,i,i,i,i
CC(C)CC(=O)NS(=O)(=O)c1ccc(NS(C)(=O)=O)cc1,i,17,i,i,i,i,i,i
NC1=NC(=Nc2cccc(S(=O)(=O)N3CCOCC3)c2)c2ccccc21,i,i,nt,i,i,i,nt,nt
Cc1ccccc1NC(=O)CSc1nc2cc3c(cc2cc1C)CCC3,i,i,i,i,nt,i,nt,nt
COc1ccc(C(=O)NNC(=O)CSc2nnc(-c3cccnc3)n2C)cc1,i,i,i,i,i,i,nt,nt
COc1ccc(S(=O)(=O)N2c3ccccc3OCC2C)cc1 (configuration not stated),i,15,i,i,i,i,i,i
